# Laboratory results: the supplement of paper PMC12582362
# Counter-ions that a name gives are not always drawn. Hit rate of the full screen: of about 1,500 compounds, about 30 (2%) showed activity. Shown is part of a subset that was picked to be rich in actives. A number with no mark means an inactive call.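 The calls were made as follows: active = robust z-score below -2; a few such results were not called.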
# Test system: optoTopBP1 Flp-In 293 T-REx (HEK293) cells
# Assay: light-induced TopBP1 condensate (nuclear foci) count, plate-normalised robust z-score vs non-control wells; higher = more TopBP1 condensates (negative = condensation inhibitor), active = hit call of the paper
# Details: 10 µM; incubation time 2 h
row,Structure (SMILES),light-induced TopBP1 condensate (z-score)
1,CN(c1nccc(=O)[nH]1)C1CCN(c2nc3ccccc3n2Cc2ccc(F)cc2)CC1 [Mizolastine],-0.786
2,CC(C)c1ccc2oc3nc(N)c(C(=O)O)cc3c(=O)c2c1 [Amlexanox],-0.968
3,C[C@@H](CN1CC(=O)NC(=O)C1)N1CC(=O)NC(=O)C1 [Dexrazoxane hydrochloride],-0.035
4,O=C1[C@H]2CCCC[C@H]2C(=O)N1CCCCN1CCN(c2nsc3ccccc23)CC1 [Perospirone],-0.904
5,CC(C)(C)NCC(O)CSc1nc(-c2ccc(C(N)=O)s2)cs1 (stereo not given) [Arotinolol hydrochloride],-0.455
6,O=c1oc2cc(O)ccc2s1 [Tioxolone],0.00597
7,C[C@@H]1C[C@H]2[C@@H]3C[C@H](F)C4=CC(=O)C=C[C@]4(C)[C@@]3(F)[C@@H](O)C[C@]2(C)[C@@]1(O)C(=O)COC(=O)C(C)(C)C [Flumethasone pivalate],-0.352
8,CCOc1ccccc1C(N)=O [Ethenzamide],-0.0402
9,CCC1(c2ccccc2)NC(=O)N(C)C1=O (stereo not drawn) [Mephenytoin],0.477
10,O=C1CN2Cc3c(ccc(Cl)c3Cl)N=C2N1 [Anagrelide],-0.566
11,CC(C(=O)O)c1ccc(C(=O)c2cccs2)cc1 (stereo not drawn) [Suprofen],-0.434
12,Nc1ccc2cc3ccc(N)cc3nc2c1 [Proflavine hemisulfate],-6.85 (active)
13,Cc1nc2ccccc2n1Cc1ccc(Cl)cc1 [Chlormidazole],-0.19
14,N=C(N)NCCN1CCCCCCC1 [Guanethidine sulfate],-0.799
15,C[C@@H](O)[C@H]1C(=O)N2C(C(=O)O)=C(S[C@@H]3CN[C@H](CNS(N)(=O)=O)C3)[C@H](C)[C@H]12 [Doripenem monohydrate],1.08
16,CN(C)C(=N)NC(=N)N [Metformin hydrochloride],-0.726
17,COc1cc(/C=C/C(=O)N2CCN(CC(=O)N3CCCC3)CC2)cc(OC)c1OC [Cinepazide maleate],-0.187
18,C#C[C@]1(O)CC[C@H]2[C@@H]3CCC4=CCCC[C@@H]4[C@H]3CC[C@@]21C [Lynestrenol],1.39
19,Oc1c(I)cc(Cl)c2cccnc12 [Clioquinol],-0.446
20,CC(C)NC(=N)NC(=N)Nc1ccc(Cl)cc1 [Proguanil hydrochloride],-0.256

row,Structure (SMILES),light-induced TopBP1 condensate (z-score)
1,CC(=O)O[C@@]12CO[C@@H]1C[C@H](O)[C@@]1(C)C(=O)[C@H](O)C3=C(C)[C@@H](OC(=O)[C@H](O)[C@@H](NC(=O)OC(C)(C)C)c4ccccc4)C[C@@](O)([C@@H](OC(=O)c4ccccc4)[C@H]21)C3(C)C [Docetaxel],-1.72
2,CCCCCOC(=O)Nc1nc(=O)n([C@@H]2O[C@H](C)[C@@H](O)[C@H]2O)cc1F [Capecitabine],0.43
3,Nc1ncn(C2OC(CO)C(O)C2O)c(=O)n1 (stereo not drawn) [Azacytidine-5],0.0662
4,Cc1c(Cl)cccc1Nc1ccccc1C(=O)O [Tolfenamic acid],-0.245
5,Nc1ccn([C@@H]2O[C@H](CO)[C@@H](O)[C@@H]2O)c(=O)n1 [Cytarabine],-1.9
6,Nc1c2ccccc2nc2ccccc12 [Aminacrine],-2.02
7,CC[C@]12CCCN3CCc4c(n(c5ccccc45)[C@@](O)(C(=O)OC)C1)[C@@H]32 [Vincamine],-0.735
8,CN[C@@H]1[C@@H](O)[C@@H](O[C@@H]2[C@@H](O)[C@H](O[C@H]3OC(CN)=CC[C@H]3N)[C@@H](N)C[C@H]2N)OC[C@]1(C)O [Sisomicin sulfate],0.652
9,Cc1cc(C(C)(C)CC(C)(C)C)ccc1OCCOCC[N+](C)(C)Cc1ccccc1 [Methyl benzethonium chloride],-0.593
10,CCCCC(CC)CNC(=N)NC(=N)NCCCCCCNC(=N)NC(=N)NCC(CC)CCCC (stereo not drawn) [Alexidine dihydrochloride],-0.446
11,COCCCOc1ccnc(C[S+]([O-])c2nc3ccccc3[nH]2)c1C (stereo not drawn) [Rabeprazole Sodium salt],-0.658
12,Nc1nc(=S)c2ncn([C@@H]3O[C@H](CO)[C@@H](O)[C@H]3O)c2[nH]1 [Thioguanosine],1.17
13,OC(c1cc(C(F)(F)F)nc2c(C(F)(F)F)cccc12)C1CCCCN1 (stereo not given) [Mefloquine hydrochloride],-1.69
14,CO/N=C(\C(=O)N[C@@H]1C(=O)N2C(C(=O)OC(C)OC(C)=O)=C(COC(N)=O)CS[C@H]12)c1ccco1 (stereo not given in full) [Cefuroxime axetil],-0.531
15,CN(C)[C@@H]1C(O)=C(C(=O)NCNCCCC[C@H](N)C(=O)O)C(=O)[C@@]2(O)C(O)=C3C(=O)c4c(O)cccc4[C@@](C)(O)[C@H]3C[C@@H]12 [Lymecycline],0.0668
16,CC1(C)S[C@@H]2[C@H](NC(=O)C(c3ccccc3)S(=O)(=O)O)C(=O)N2[C@H]1C(=O)O (stereo not given in full) [Sulbenicillin sodium salt],0.523
17,C[C@H]1[C@@H](O)O[C@@H]2O[C@@]3(C)CC[C@H]4[C@H](C)CC[C@@H]1[C@@]24OO3 [Artenimol],0.222
18,Cn1nnc2c(C(N)=O)ncn2c1=O [Temozolomide],-0.835
19,OCCN1CCN(CCCN2c3ccccc3C=Cc3ccccc32)CC1 [Opipramol dihydrochloride],-0.102
20,CCCCC1=NC2(CCCC2)C(=O)N1Cc1ccc(-c2ccccc2-c2nnn[nH]2)cc1 [Irbesartan],-0.971
